Measured values reported in PubChem BioAssay (NCATS).
Where “and” joins values, the source holds several entries; their conditions need not be identical. Equal values may be shown once. Inconclusive results are not listed. Calls of active or inactive are those of the source. Calls come from the whole dose curve; as a rule, active = well fitted curve in the direction sought with a large enough effect; inconclusive = small, poorly fitted or top-dose-only effect, or another doubt; inactive = no such curve, though single readings can be large; an effect the other way counts as inactive or inconclusive.

Columns and labels:
[1] = molecular target: Glutathione peroxidase 1 (Homo sapiens) (UniProt P07203); assay: Primary qHTS Assay for Inhibitors of Recombinant Selenoprotein Glutathione Peroxidase 1 (GPX1) (AID 1845191); note: nearly all actives have a fitted effect of over 65% in size; for activity, negative = inhibition: % is set by controls: 0 for no effect and ±100 for the full control effect
In short: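 GR-coupled readout: NADPH consumption tracked by fluorescence, ex 340/em 450 nm, at t=0 and after 15 min at RT. Final mix 10 nM GPX1, 1 mM GSH, 0.5 mM CHP, 0.5 mM NADPH, 100 nM GR, 0.01% BSA, following 30 min enzyme–compound preincubation.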

[2] = molecular target: Phospholipid hydroperoxide glutathione peroxidase GPX4 (Homo sapiens) (UniProt P36969); assay: Primary qHTS Assay for Inhibitors of Recombinant Selenoprotein Glutathione Peroxidase 4 (GPX4) (AID 1845192); note: nearly all actives have a fitted effect of over 65% in size; note: potency is the fitted concentration of half-maximal effect; for activity change, negative = inhibition: series mostly up to about 50 µM; % is set by controls: 0 for no effect and ±100 for the full control effect
In short: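 Steps: GPX4 plus compound, 30 min RT; add GR/GSH/NADPH master mix; start with cumene hydroperoxide; read 340/450 nm fluorescence at 0 and 15 min. Finals were 200 nM GPX4, 1 mM GSH, 0.5 mM CHP, 0.5 mM NADPH, 100 nM GR.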

[3] = molecular target: Luciferin 4-monooxygenase (Photinus pyralis) (UniProt P08659); assay: Primary firefly luciferase (FLuc) qHTS assay for identification of artifact compounds. (AID 1845220); note: nearly all actives have a fitted effect of over 60% in size;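 for activity change, negative = inhibition: series mostly up to about 54 µM; plate controls were DMSO vehicle for no effect and no enzyme for full effect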
In short: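 Titrated compounds were incubated 15 min at RT, protected from light, with luciferin and ATP at 10 uM; reaction started with 10 nM FLuc, luminescence imaged at 5 min, and concentration-response fitted by Hill equation.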

[4] = Primary fluorescence-based thiol-reactive (MSTI) qHTS assay for identification of artifact compounds. (AID 1845221); note: nearly all actives have a fitted effect of over 65% in size; note: potency is the fitted concentration of half-maximal effect;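 for activity change, negative = thiol reactive: series mostly up to about 54 µM; thiol-reactive compounds lower the probe fluorescence signal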
In short: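 MSTI probe at 4 uM final in 2% DMSO/PBS pH 7.4; compounds, 1 h at room temperature in dark. Fluorescence Ex/Em 525/598 nm, normalised to Acetyl-MSTI and MSTI, fitted to 4-parameter Hill.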

[5] = tested on: Nanoluciferase (engineered Oplophorus gracilirostris luciferase); assay: Primary Nanoluciferase (NLuc) qHTS assay for identification of artifact compounds. (AID 1845222);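 note: NLuc secreted into diluted conditioned medium of S16 cells; series mostly up to about 54 µM; 0% = DMSO and -100% = no enzyme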
In short: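 qHTS format, against NLuc in S16 cell-conditioned medium. Nano-Glo substrate 1:100 was added after 15 min at room temperature. Luminescence was taken after a further 5 min.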

[6] = Primary redox qHTS assay for identification of artifact compounds. (AID 1845223);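 note: 0% = DMSO and 100% = reference compound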
In short: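 Redox-cycling detection via DTT (250 uM final) oxidation coupled to Amplex Red (25 uM)/HRP (250 mU/mL) in HBSS. 15 min preincubation plus 30 min after DTT, room temperature. Ex/Em 525/598 nm; 4-parameter Hill fit against DMSO and 10 uM DA3003.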

Sequence of Phospholipid hydroperoxide glutathione peroxidase GPX4 (Homo sapiens) (P36969 whole entry, looked up): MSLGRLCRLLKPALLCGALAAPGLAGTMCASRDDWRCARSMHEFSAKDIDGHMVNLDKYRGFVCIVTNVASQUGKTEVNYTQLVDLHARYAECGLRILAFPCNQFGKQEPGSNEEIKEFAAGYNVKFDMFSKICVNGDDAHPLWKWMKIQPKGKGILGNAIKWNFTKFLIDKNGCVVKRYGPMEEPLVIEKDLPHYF
Sequence of Glutathione peroxidase 1 (Homo sapiens) (P07203 whole entry, looked up): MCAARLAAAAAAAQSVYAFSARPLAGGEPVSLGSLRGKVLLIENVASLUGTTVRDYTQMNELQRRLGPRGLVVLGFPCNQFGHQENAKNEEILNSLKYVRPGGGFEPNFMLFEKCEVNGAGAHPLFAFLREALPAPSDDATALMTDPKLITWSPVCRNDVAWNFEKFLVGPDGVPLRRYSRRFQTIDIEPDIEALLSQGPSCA

CC(=O)O[C@@H]1C[C@]2(C)[C@@]3(CCC4[C@@]5(C)CC[C@H](O[C@@H]6O[C@H](C(=O)O)[C@@H](O)[C@H](OC7OC(CO)C(O)C(O)[C@H]7O[C@@H]7O[C@@H](C)[C@H](O)[C@@H](O)[C@H]7O[C@@H]7OC[C@](O)(CO)[C@H]7O)[C@H]6OC6OC(CO)C(O)C(O)C6O)C(C)(C)C5CC[C@]42C)OC[C@@]12CCC(C)(C)CC23 (stereo partly specified)
inactive: activity, negative = inhibition [1] -11.2% [at 9.52 µM] | activity change, negative = inhibition [2] -2.16% [at 9.73 µM] | activity change, negative = inhibition [3] -3.18% [at 11.6 µM] | activity change, negative = thiol reactive [4] 238% [at 11.5 µM] | activity, negative = inhibition [5] 0.912% [at 11.6 µM] | redox activity (% of DA3003) [6] 8.79% [at 11.5 µM]

CN(C)c1ccnc2sc3c(=O)n(N4CCCCCC4)cnc3c12
inactive: Potency [1] | Potency [2] | Potency [3] | Potency [4] | Potency [5] | Potency [6]

Cc1ccc(C(C)C)c(O[C@@H]2O[C@H](CO)[C@@H](O)[C@H](O)[C@H]2O)c1
inactive: Potency [1] | Potency [2] | Potency [3] | Potency [5] | Potency [6]
active: Potency [4] 10.4 µM

CCCCc1ccc(NS(=O)(=O)c2ccc(F)cc2)cc1
inactive: Potency [1] | Potency [2] | Potency [3] | Potency [4] | Potency [5] | Potency [6]

CN(C)C(=O)COC(=O)c1cc(-c2ccc(C3CCNCC3)cc2)c2ccc(-c3ccc(C(F)(F)F)cc3)cc2c1
inactive: Potency [1] | Potency [2] | Potency [3] | Potency [4] | Potency [5] | Potency [6]

C=C1CCC2C(C)(C)CCCC2(C)C1CC/C(C)=C\CO (stereo unspecified)
inactive: Potency [1] | Potency [2] | Potency [3] | Potency [4] | Potency [5] | Potency [6]

CN(C)C(=O)C(=O)c1cn(C)c2cc(Cl)c(C(=O)N3CCC(Cc4ccc(F)cc4)CC3)cc12
inactive: Potency [1] | Potency [2] | Potency [3] | Potency [4] | Potency [5]

CC(=O)c1c(C)cc2cccc(O)c2c1O[C@@H]1O[C@H](CO)[C@@H](O)[C@H](O)[C@H]1O
inactive: Potency [1] | Potency [2] | Potency [3] | Potency [5]
active: Potency [4] 5.21 µM

CCC(C)C(=O)OC1C(C)C2(O)C(C=C(CO)CC3(O)C(=O)C(C)=CC32)C2C(C)(C)C12OC(=O)C(C)C (stereo unspecified)
inactive: Potency [1] | Potency [2] | Potency [3] | Potency [4] | Potency [5] | Potency [6]

CC(=O)O[C@@H]1CC2C(/C=C(\C)C(=O)[C@@]3(O)C[C@@H](C)[C@H](OC(=O)c4ccccc4)C3/C=C/1C)C2(C)C (stereo partly specified)
inactive: Potency [1] | Potency [2] | Potency [3] | Potency [4] | Potency [5] | Potency [6]

Cn1ncc(Cl)c1-c1cc(C(=O)N[C@H](CN)Cc2cccc(F)c2)sc1Cl
inactive: Potency [1] | Potency [2] | Potency [3] | Potency [4] | Potency [5] | Potency [6]

CC1(C)CC[C@]23CO[C@@]4(CCC5[C@@]6(C)CC[C@H](O[C@@H]7OC[C@H](O[C@@H]8O[C@H](CO)[C@@H](O)[C@H](O)[C@H]8O[C@@H]8OC[C@@H](O)[C@H](O)[C@H]8O)[C@H](O)[C@H]7O[C@@H]7O[C@H](CO)[C@@H](O)[C@H](O)[C@H]7O)[C@@](C)(CO)C6CC[C@@]5(C)[C@]4(C)C[C@H]2O)[C@@H]3C1 (stereo partly specified)
inactive: Potency [1] | Potency [2] | outcome [3] inactive [at 11.6 µM] | activity change, negative = thiol reactive [4] 317% [at 11.5 µM] | activity, negative = inhibition [5] 3.72% [at 11.6 µM]

COc1c(C)cnc(Cn2cc(C#CCC(C)(C)O)c3c(Cl)nc(N)nc32)c1C
inactive: Potency [1] | Potency [2] | Potency [3] | Potency [4] | Potency [5]

COC(=O)c1cc(Br)cnc1N1CCC(NC2CCCCC2)C(O)C1 (stereo unspecified)
inactive: Potency [1] | Potency [2] | Potency [3] | Potency [4] | Potency [5] | Potency [6]

CCCOc1ccc(S(=O)(=O)N2CCN(CCO)CC2)cc1-c1nc2c(CCC)cn(CC)c2c(=O)[nH]1
inactive: Potency [1] | Potency [2] | Potency [3] | Potency [4] | Potency [5]

C=C(C)C(=O)OC1CC2(C)OC(=CC2=O)C(=C)CC2OC(=O)C(=C)C12 (stereo unspecified)
inactive: Potency [1] | Potency [2] | Potency [3] | Potency [4] | Potency [5] | Potency [6]

CC(C)(C)[C@H](NC(=O)c1ccc(N)c(Cl)c1)C(=O)N1CCC[C@H]1C(=O)N[C@H](C#N)CC(=O)O
inactive: Potency [1] | Potency [2] | Potency [3] | Potency [4] | Potency [5] | Potency [6]

Cc1nc(-c2cn3c(n2)-c2ccc(-c4cnn(C(C)(C)C(N)=O)c4)cc2OCC3)n(C(C)C)n1
active: Potency [2] 14.3 µM and 20.2 µM
inactive: Potency [1] | Potency [3] | Potency [4] | Potency [5]

COc1ccc(-n2c(SCCCN3C(=O)c4cccc5cccc(c45)C3=O)nnc2-c2ccncc2)cc1
inactive: Potency [1] | Potency [2] | Potency [3] | Potency [4] | Potency [5] | Potency [6]

CC(C)CCCCC(=O)N[C@@H](CO)C(=O)N[C@@H](CC(C)C)C(=O)[C@@]1(CO)CO1
inactive: Potency [1] | Potency [2] | Potency [3] | Potency [4] | Potency [5] | Potency [6]

COc1ccc2nccc(C(=O)CC[C@@H]3CCN(CC#Cc4cc(F)cc(F)c4F)C[C@@H]3C(=O)O)c2c1
inactive: Potency [1] | Potency [2] | Potency [3] | Potency [4] | Potency [5]

CC1(C)CCCC2(C)C1C(=O)C=C(C(=O)O)C2(O)C(=O)O (stereo unspecified)
active: Potency [4] 9.47 µM
inactive: Potency [1] | Potency [2] | Potency [3] | Potency [5]

CC1OC2OC(=O)C3(C)CC4C5(CO5)C5=CC(=O)OC(C)(C)C5=CC(=O)C4(C)C(C1=O)C23 (stereo unspecified)
inactive: Potency [1] | Potency [2] | Potency [3] | Potency [5]
active: Potency [4] 1.03 µM

C=C1/C(=C/C=C2\CCC[C@]3(C)[C@@H]([C@H](C)CC[C@@H](O)C(C)(C)O)CC[C@@H]23)C[C@@H](O)C[C@@H]1O
inactive: Potency [1] | Potency [2] | Potency [3] | Potency [4] | Potency [5]

C=C1C(=O)OC2CC(C)C(CCC(C)=O)=CCC12 (stereo unspecified)
inactive: Potency [1] | Potency [2] | Potency [3] | Potency [4] | Potency [5] | Potency [6]

COc1cc(N2CCC(O)CC2)ccc1Nc1nc(Nc2ccccc2S(=O)(=O)C(C)C)c2[nH]cnc2n1
inactive: Potency [1] | Potency [2] | Potency [3] | Potency [5]
active: Potency [4] 1.68 µM

CC1(C=O)CCCC2(C)C1CCC13CC(CO)C(CCC12)C3 (stereo unspecified)
inactive: Potency [1] | Potency [2] | Potency [3] | Potency [4] | Potency [5] | Potency [6]

CCN1CCN(Cc2ccc(C(=O)Nc3ccc(C)c(Oc4ccc5c(c4)CC(=O)N5)c3)cc2C(F)(F)F)CC1
inactive: Potency [1] | Potency [2] | Potency [3] | Potency [4] | Potency [5] | Potency [6]

COc1cc(Br)c(S(=O)(=O)Nc2ccc(Cl)c(O[C@@H]3CCN(C)C3)c2)cc1OC
inactive: Potency [1] | Potency [2] | Potency [3] | Potency [4] | Potency [5]

COc1ccccc1N1CCN(CC(C(=O)NC(C)(C)C)c2ccccc2)CC1 (stereo unspecified)
inactive: Potency [1] | Potency [2] | Potency [3] | Potency [4] | Potency [5] | Potency [6]

C/C=C\NC(=O)C1NC(=O)C(CC(N)=O)NC(=O)C(NC(=O)C(=O)C(C)CC)Cc2ccc(O)c(c2)-c2cccc3c2NC(=O)C3(O)C1O (stereo unspecified)
inactive: Potency [1] | Potency [2] | Potency [3] | Potency [4] | Potency [5] | Potency [6]

O=C(C(Cc1cccc(C(F)(F)F)c1)NS(=O)(=O)c1cc(F)c2c(c1)CCNC2)N1CCCC1 (stereo unspecified)
inactive: Potency [1] | Potency [2] | Potency [3] | Potency [4] | Potency [5] | Potency [6]

CC1CC(=O)C2=C(C1)C1OC1C1(O)C2C(=O)c2cccc(O)c2C1O (stereo unspecified)
inactive: Potency [1] | Potency [2] | Potency [3] | Potency [5] | Potency [6]
active: Potency [4] 6.56 µM

COc1ccc2c(c1O[C@H]1CCNC1)CCC2
inactive: Potency [1] | Potency [2] | Potency [3] | Potency [4] | Potency [5] | Potency [6]

C=C1C(=O)OC2CC3(C)C(O)C(=O)C=C(C)C3CC12 (stereo unspecified)
inactive: Potency [1] | Potency [2] | Potency [3] | Potency [5] | Potency [6]
active: Potency [4] 2.67 µM

C[C@H](Oc1cc(-n2cnc3ccc(CN4CCN(C)CC4)cc32)sc1C(N)=O)c1ccccc1C(F)(F)F
inactive: Potency [1] | Potency [2] | Potency [3] | Potency [4] | Potency [5] | Potency [6]

COc1cc([C@H]2O[C@H](c3cc(OC)c4c(c3)OCO4)[C@H](C)[C@H]2C)cc(OC)c1OC
inactive: Potency [1] | Potency [2] | Potency [3] | Potency [4] | Potency [5] | Potency [6]

CN1CCN(C(=O)CN[C@@H]2C[C@H]2c2ccc(OCc3ccccc3)cc2)CC1
inactive: Potency [1] | Potency [2] | Potency [3] | Potency [4] | Potency [5] | Potency [6]
